# Bioassay records from PubChem BioAssay.
# In the library only some 3.3% were active in any assay of this set; here they are far more common.
# SMARCA2 act: SMARCA2 (BRM) function activators, primary screen, cell-based, luminescence, high throughput; 1% of 370,000 active; AID 652017, 2013; activation, % at 9.1 µM; MG213 cells, MMTV-luciferase reporter, dexamethasone, overnight; in the data active means activation above about 7.8%
# esBAF inh: Bmi1 luciferase reporter increase in mESCs, primary screen, esBAF inhibitor project, mouse ES cells, Bmi1 luciferase knock-in, single point. 24 h; 100% = twice the neutral-well signal. reporter increase, % at 12.5 µM. 2% of 350,000 active. AID 602393, 2012; in the data active means activation above about 40%;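 further: a rise in the Bmi1 reporter signal indicates esBAF inhibition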
# Gli-Sufu antag: Gli-Sufu pathway antagonists, primary screen, luciferase luminescence, Sufu-KO-LIGHT cells, uHTS | AID 588413, 2011 | inhibition, % at 5 µM | 0.74% of 340,000 active | Sufu-KO-LIGHT fibroblasts, Gli luciferase reporter luminescence;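 active means inhibition above about 55%, limit read from the data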
# Jurkat NFkB inh: inhibitors of induced NF-kB luciferase reporter, primary screen, TCR NF-kB activation inhibitor project, cell-based, luminescence, uHTS; 0.53% of 330,000 active; inhibition, % at 4 µM; Jurkat, PMA/ionomycin-induced NF-kB luciferase reporter; AID 435003, 2010; in the data active means inhibition above about 50%
# 697 NFkB inh: inhibitors of PMA/ionomycin-induced NF-kB reporter, 697 cells, primary screen, B-cell NF-kB inhibitor project, cell-based, luminescence, uHTS; 697 B-cell NF-kB luciferase reporter, 16 h; inhibition, % at 4 µM; 0.33% of 330,000 active; AID 435022, 2010; in the data active means inhibition above about 35%
# Gli antag conf: Gli-SUFU pathway antagonists, confirmation, single concentration, luciferase luminescence, Sufu-KO-LIGHT cells; inhibition, % at 5 µM; Gli luciferase reporter; shares compounds with Gli-Sufu antag; 40% of 2,500 active; AID 602428, 2012;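 active means mean inhibition at 5 µM reaching about 45%, limit read from the data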
# SufuKO cytotox: cytotoxicity in Sufu-KO-LIGHT cells, confirmation, cytotoxicity control for Gli-SUFU antagonist project, cell-based, ATP luminescence, single concentration; shares compounds with Gli-Sufu antag; cytotoxicity, % at 5 µM; 32% of 2,500 active; AID 651994, 2013;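 active means mean cytotoxicity at 5 µM above about 25%, limit read from the data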;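 further: cells exposed to compound overnight for roughly 16 to 18 hours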
# Wnt3a cs: Wnt3a reporter signal inhibition, confirmation, counter-screen for Gli-SUFU antagonist project, Wnt-LIGHT cells, luminescence, single concentration; shares compounds with Gli-Sufu antag; Wnt3a-driven luciferase reporter; inhibition, % at 6.25 µM; 20% of 2,500 active;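 active means mean inhibition above about 25%, limit read from the data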
# Hits are given with their value; i = inactive; ? = inconclusive; nt = no result given.
SMILES,SMARCA2 act,esBAF inh,Gli-Sufu antag,Jurkat NFkB inh,697 NFkB inh,Gli antag conf,SufuKO cytotox,Wnt3a cs
Cc1cc(Nc2cccc(Cl)c2)nc(NCc2ccccc2)n1,i,nt,73.8,i,i,52.0,31.9,i
COc1cc(C=C2C(=O)c3ccccc3C2=O)cc(OC)c1,i,nt,i,i,i,nt,nt,nt
COc1ccc(CN(C)C(=O)c2cccc(NC(=O)CC3SC(N4CCCCC4)=NC3=O)c2)c(OC)c1 (stereo not given),i,i,65.4,nt,nt,48.9,i,i
O=C(Nc1ccccc1)N[C@@H]1CC[C@H](CCn2cc(C3(O)CCCC3)nn2)O[C@H]1CO,nt,i,nt,nt,nt,nt,nt,nt
COc1nc(NCCC2=CCCCC2)nc(OC)n1,i,nt,98.7,i,i,i,i,i
C[C@H](CO)N1C[C@H](C)[C@H](CN(C)C(=O)NC2CCCCC2)Oc2ncc(-c3cc4ccccc4o3)cc2C1=O,nt,i,nt,nt,nt,nt,nt,nt
C[C@H](CO)N1C[C@H](C)[C@@H](CN(C)Cc2ccccc2)Oc2ccc(NC(=O)C3CC3)cc2C1=O,nt,i,nt,nt,nt,nt,nt,nt
O=C(Nc1ccccc1)C1=C[C@H](C2CCCCC2)C[C@H](OCCCCO)O1,i,?,62.4,i,i,82.3,i,i
CO[C@H]1CN(C)C(=O)c2cc(NC(=O)C3CCC3)ccc2OC[C@H](C)NC[C@@H]1C,nt,i,nt,nt,nt,nt,nt,nt
O=C(c1ccc(F)cc1)C1CCN(C(=S)NCC2CCCO2)CC1 (stereo not given),i,nt,63,i,i,i,i,i
C[C@@H](O)C#Cc1ccc2c(c1)O[C@@H](CN(C)CC1CC1)[C@@H](C)CN([C@@H](C)CO)S2(=O)=O,nt,i,nt,nt,nt,nt,nt,nt
O=C(NCCCO)C(=O)Nc1ccc2c(c1)N(S(=O)(=O)c1cccs1)CCC2,i,i,i,i,i,nt,nt,nt
O=C(Nc1ccccc1)C1=C[C@@H](C2CCCCC2)C[C@@H](OCCCCO)O1,i,i,67.9,i,i,79.5,i,i
C[C@@H]1CN([C@H](C)CO)C(=O)Cc2cc(NC(=O)C3CC3)ccc2O[C@H]1CN(C)Cc1ccccc1,nt,i,nt,nt,nt,nt,nt,nt
CCOC(=O)C1(Cc2cccc(OC)c2)CCN(C/C=C/c2ccc(OC)cc2)CC1,i,i,i,i,i,i,28.5,i
Cc1cccc(N2CCN(C(=O)c3cc(S(=O)(=O)N4CCOCC4)cn3C)CC2)c1C,i,i,i,i,i,nt,nt,nt
CC(C)C[C@H]1CN=C(N(C)C)N1CCCCc1ccccc1,i,i,61,i,i,62,i,i
C[C@@H]1CN([C@@H](C)CO)C(=O)c2cc(NC(=O)CCN3CCOCC3)ccc2O[C@H]1CN(C)Cc1ccc(C(=O)O)cc1,nt,i,nt,nt,nt,nt,nt,nt
COc1ccc(C(=O)NC2CC2)cc1OC1CCN(Cc2cnn(C)c2C)CC1,i,i,i,i,i,nt,nt,nt
CCN1CCc2c(sc(NC(=O)c3cc4ccccc4cc3OC)c2C(N)=O)C1,i,nt,69,i,i,i,i,i
Cc1cccc(NC(=O)C2CCCN(C(=O)Nc3ccccc3)C2)c1C (stereo not given),i,i,57.6,i,i,i,i,i
COc1ccc(NC(=O)c2ccccc2-c2ccccc2)cc1,i,nt,i,i,i,nt,nt,nt
Cc1ccc2ccc3ccc(C)nc3c2n1,i,i,i,i,i,47,i,i
O=C(N/N=C/c1cccc(O)c1)c1csc2ccccc12,i,i,i,i,i,nt,nt,nt
C[C@H](CO)N1C[C@H](C)[C@@H](CN(C)C(=O)Nc2ccc(C(F)(F)F)cc2)Oc2c(NC(=O)C3CCOCC3)cccc2C1=O,nt,i,nt,nt,nt,nt,nt,nt
SMILES,SMARCA2 act,esBAF inh,Gli-Sufu antag,Jurkat NFkB inh,697 NFkB inh,Gli antag conf,SufuKO cytotox,Wnt3a cs
O=C(C[C@H]1C[C@H]2c3cc(NC(=O)CC4CC4)ccc3O[C@H]2[C@H](CO)O1)NCc1ccc(-c2ccccc2)cc1,nt,i,nt,nt,nt,nt,nt,nt
CCC(C)CCN1C(N(C)C)=NC[C@@H]1CC(C)C (stereo not given in full),i,i,71,i,i,56,i,i
COCCN(CCOC)C(=O)c1sc2nc(-c3ccccc3)cn2c1C,i,i,i,i,i,nt,nt,nt
CCCN(CCC)CCNC(=O)c1cc2c(=O)n(C)c3ccccc3c2n1C,i,i,62.6,i,i,i,i,i
C[C@@H](NC(=O)C[C@@H]1C[C@H]2c3cc(NC(=O)C4CCOCC4)ccc3O[C@H]2[C@@H](CO)O1)c1ccccc1,nt,i,nt,nt,nt,nt,nt,nt
COc1ccc(C(C(=O)NC2CCCCC2)N(C(=O)CCl)c2cccc(Cl)c2)cc1 (stereo not given),i,nt,nt,nt,nt,nt,nt,nt
FC(F)Oc1ccc(-n2cc(-c3ccccc3)[n+]3c2CCCCC3)cc1,i,nt,66,i,i,58,i,i
Cc1nc2ccccc2c(N)c1C(=O)/C=C/c1ccccc1,i,i,61,i,i,i,i,i
COc1cccc(N2CCN(C(=O)c3ccc4ccccc4c3)CC2)c1,i,i,i,i,i,nt,nt,nt
COc1ccc(-n2c(-c3ccc(Br)cc3)c[n+]3c2SC(C)C3)cc1 (stereo not given),i,nt,76,i,i,85,42,i
O=[N+]([O-])c1nn(-c2ccc3c(c2)OCCO3)n(O)c1=Nc1ccc(Cl)cc1,i,i,57.2,i,i,59.5,i,43.7
Cn1nc(CC(=O)NCc2ccc(C(F)(F)F)cc2)c2ccccc2c1=O,i,i,55.1,i,i,52.4,25.1,i
C[C@H]1CN([C@@H](C)CO)C(=O)c2cccc(NS(=O)(=O)c3ccc(Cl)cc3)c2O[C@H]1CN(C)C(=O)Nc1ccc(C(F)(F)F)cc1,nt,i,nt,nt,nt,nt,nt,nt
S=c1[nH]nc(CSCCOc2ccc(Cl)cc2Cl)o1,i,i,i,i,i,i,i,i
O=C(CNC(=O)Cc1ccccc1)NCC(=O)OCc1ccccc1,i,i,99,i,i,i,i,i
CCC(NC(=O)NCc1ccccc1)(C(F)(F)F)C(F)(F)F,i,nt,i,i,i,i,27.3,i
COc1cccc(COC(=O)c2ccc3c(c2)NC(=O)C(C)S3)c1OC (stereo not given),i,i,i,i,i,nt,nt,nt
C[C@H]1CN([C@@H](C)CO)C(=O)c2cc(-c3cncnc3)cnc2O[C@H]1CN(C)Cc1ccc(Oc2ccccc2)cc1,nt,i,nt,nt,nt,nt,nt,nt
COCCNC(=O)C1CC(c2ccc([N+](=O)[O-])cc2)=NO1 (stereo not given),i,i,i,i,i,nt,nt,nt
CCC1=Nc2cc(C(=O)NCc3ccco3)ccc2Sc2ccc(C)cc21,i,nt,57,nt,nt,62,59,i
Cc1noc(C)c1S(=O)(=O)Nc1ccc2c(c1)C(=O)N([C@H](C)CO)C[C@H](C)[C@@H](CN(C)S(=O)(=O)c1ccc(F)cc1)OCCCC[C@H](C)O2,nt,i,nt,nt,nt,nt,nt,nt
CCCC(=O)NC(c1ccc(Cl)cc1)c1ccc2cccnc2c1O (stereo not given),i,i,86,i,i,82,35,71
